# Experimental data: the supplement of paper PMC6555819
# Key:
# Assay in all cases: PBM binding z-score (relative to random genomic background probes); higher = stronger binding; sequences stand for … in GC…GCGATTGACAGCGTAGAATGAAGG
# [1] = system: RARb homodimer (NR concentration 270 nM)
# Procedure, shortened: (§1)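 Random background probes are the reference for binding z-scores. These scores derive from regression-normalized fluorescence on custom Agilent 4×180K protein-binding microarrays incubated 1 h with ligand-free nuclear receptor dimers. Binding was detected with antibodies against each partner (one per run).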
# [2] = system: RARg:RXRa (NR concentration 270 nM, RXRa partner concentration 90 nM)
# Procedure, shortened: as §1
# [3] = system: RARg homodimer (NR concentration 270 nM)
# Procedure, shortened: as §1
# [4] = system: RXRa DBDmut IVT, anti-RXR (DBD mutation: RXRa K156A/R161A, NR concentration 90 nM)
# Procedure, shortened: as §1
# [5] = system: RXRa homodimer (NR concentration 180 nM)
# Procedure, shortened: as §1
# [6] = system: THRa:RXRa (NR concentration 90 nM, RXRa partner concentration 90 nM)
# Procedure, shortened: as §1
# [7] = system: THRa homodimer (NR concentration 90 nM)
# Procedure, shortened: as §1
# [8] = system: VDR homodimer (NR concentration 270 nM)
# Procedure, shortened: as §1
Sequence,PBM binding z-score [1],PBM binding z-score [2],PBM binding z-score [3],PBM binding z-score [4],PBM binding z-score [5],PBM binding z-score [6],PBM binding z-score [7],PBM binding z-score [8]
CTACCAAGCTGAACAAGGTCGTTGATTACTATTC,1.13,0.311,0.109,1.3,0.787,1.86,1.46,2.1
CCTCGGAGGACAGAAGGTAAGAGCTGTCCGCTTT,-0.457,-0.117,0.0766,-0.382,-0.845,-0.0375,-0.566,-0.677
TAGCCTAGGTCAGAACGGGCCAGTATACGCTATA,1.79,2.22,2.92,-0.315,1.19,2.46,-0.361,-0.307
ATCTCTAGGTAACAAGTTCAGGGAAAGAGAGGAC,1.98,1.77,1.62,1.06,1.23,1.85,1.01,2.78
CCTACTGGGCCAAAAACGTCATTGATGCCGATAA,-0.34,-0.089,-0.172,-0.196,0.029,-0.371,-0.47,-0.735
GCTTACGGGTCAAAGGGTATAGCATGAATAGAAT,2.63,5.24,4.04,2.41,7.03,2.8,-0.191,1.45
TAGCCTAGGTCATTGGGCCACTATAGTACGCATC,3.11,3.84,4.24,1.92,2.97,2.87,1.3,1.77
CGAACGGGGGCATGAGTTGATAGCAAATGCCGAT,1.89,3.42,3.74,3.24,2.51,3.04,1.25,3.69
CGAACTAGGTCAATGACAGTGAATCTCCGCACGC,2.77,3.48,4.07,1.91,2.36,2.2,0.673,0.425
CGTCCTAGGTCATAGGAGGTCAGTGAAGACAGAT,4.83,5.44,5.84,2.08,4.28,5.13,1.73,2.29
AAGACAGGGTCACTAGGCCAGAGTAGGTACGAAT,3.02,4.97,4.66,2.26,5.58,3.1,0.755,1.87
CGTCCATGGTCATAGGAGGTCAGTGAAGACAGAT,3.47,2.87,2.8,0.0145,2.18,3.83,0.621,1.16
CCTGCTAGGTCATGGTGAGCTAATCTACAGTATG,2.8,3.83,4.17,1.72,2.52,2.82,0.878,-0.0752
ATCGAAAGGCCGTGAGGTGAGTATACAGAAAGGC,0.911,1.47,1.42,-0.765,0.904,1.93,0.902,-0.0558
CCTCCAAGGTCAGAGAGGTCAGTGAATGCCGAGT,5.51,6.2,6.87,3.18,5.37,4.36,2.59,4.62
CAAACTAGGTCCAGGTCAAAGTCGGTTTGTGCCA,3.03,2.6,2.27,1.62,2.37,3.31,2.79,2.49
ACTAGCATGCCAAGTTTGGGTCACTCAAACAAAG,1.71,1.43,0.744,-0.167,0.674,2.19,0.882,0.673
ATCGAAAGGTCGACGAGGTGAGTATTCACCGTTT,3.13,4.29,4.32,1.13,4.63,3.65,0.672,0.806
CCGACTGGGGCAAAGGGTACCATACTCAGTACGA,0.849,0.946,0.506,-0.546,0.731,0.31,-0.963,0.0229

Sequence,PBM binding z-score [1],PBM binding z-score [2],PBM binding z-score [3],PBM binding z-score [4],PBM binding z-score [5],PBM binding z-score [6],PBM binding z-score [7],PBM binding z-score [8]
CCTACCGGGCCAAGGTCATTGATCAGTCAAAGCA,3.48,3.89,3.32,0.804,3.5,3.58,2.77,3.08
CCTTACTGGTCAAGGTTATAGCACGGGTGGTACG,1.78,1.43,1.55,-0.171,1.37,1.52,1.09,0.749
TCATATAGGTGAAGGTGAAAGTCGAACGATATGA,1.3,1.42,1.48,0.518,1.6,0.793,-0.343,-0.0365
GCGACTGGGGCATCAGCAGGTTAACATAACTTAA,1.03,1.09,0.785,-0.118,0.5,1.04,-0.291,-0.312
TCCAGTAGGTTAGTCGGGGCATTCAGCCAACATA,0.924,0.125,0.158,1.18,0.345,1.19,0.383,0.673
GCAGAGAGGTGAAACGCAGGTAACTCAGGGTGGC,1.31,2.59,1.21,0.025,1.79,2.37,0.0883,-0.369
GCATATAGGTAATAGAAGGTGAAAGTCCGATTGT,0.803,0.423,0.585,0.488,0.618,2.5,-0.242,0.274
CCTACTGGTCCACGAAAGGTCATTGATTCAGTGA,4.62,4.79,4.43,1.26,5.49,3.52,1.6,3.62
CAAACTAGGTCAGCGGAAGGTCAAAGTCCGCATG,5.24,7.66,6.32,1.11,4.98,4.05,1.64,2.6
CCTACTGCGCCACGAAAGGTCATTGATTCAGTGA,4.75,4.62,4,1.51,5.58,3.36,1.47,2.91
AATACAGAGTCACTAGGCCAGAGTAGGTACGAAT,0.0526,0.21,0.516,-0.494,0.28,-0.12,-0.685,-0.0774
ATCGAAAGGTCGAAGGCGAGTATACCCACCCGAA,2.23,3.79,3.68,0.777,3.64,1.75,-0.359,0.879
CGAATGAGGGCATGAGTTGATAGCAAATGCCGAT,0.499,1.14,1.58,2.3,1.03,1.83,0.345,1.33
TCTTGTAGATGAGCAGGTTAAGAAAGCTGGCCAA,-0.681,-0.327,-0.525,-0.188,0.00792,-0.277,-0.72,-0.433
TAGCCTAGGTCATGGTCCAGTATACCACGCGAAC,3.04,3.96,4.28,0.681,3.51,3.39,1.75,0.777
CCGAGAAGGTTATGGGGCATTCAGGCAACGGTGA,1.61,1.84,1.38,0.364,2.23,1.3,0.0713,0.22
CAAACTAGGTCACGAAACGTCAAAGTCGAATGAC,3.21,4.59,5.27,1.07,3.8,3.28,1.52,0.534
TCTTGTTGATCAACAGGAGGTTAAGAAAGATCGA,0.286,0.304,0.198,0.0758,0.644,0.723,-0.731,-0.304
ACAGACAGGAGATGAAGGTAACTCAGGCTATCAT,0.465,0.0751,0.419,-0.203,-0.000835,1.03,0.773,0.239

Sequence,PBM binding z-score [1],PBM binding z-score [2],PBM binding z-score [3],PBM binding z-score [4],PBM binding z-score [5],PBM binding z-score [6],PBM binding z-score [7],PBM binding z-score [8]
CGAACTAGGTTATTGACAGGACAGTGAATAGTAA,0.991,1.04,0.618,0.59,0.57,1.27,-0.0792,0.278
TCTTGTAGATCAACAGGAGGTTAAGAACGATCGA,0.615,0.992,0.377,0.686,0.967,0.923,-0.518,-0.0634
TGATATAGGTAATACAGGTGAAAGTCGGCATCTA,0.513,0.793,0.583,-0.27,1.12,0.952,0.267,0.316
GCTAGCCGGCCATTTGGGTCACTCAATGACGGGC,1.75,0.912,1.1,-0.739,0.725,1.62,0.719,0.157
TCTATTAGTTGATTAGCGCAACCGAAACAGCGGA,-0.343,0.177,-0.0626,1.29,0.499,0.0464,0.16,0.523
ACTAGCATGCCAAGGGTCACTCAAGATTAGTCCG,3.83,3.77,3.69,0.719,3.91,2.75,0.299,1.64
AGGCAAAGTTCATCTAGGTAACGTAAGATATGCT,3.56,5.33,5.75,4.59,4.37,3.18,0.436,4.85
CCTTACGGGTCACTACAGGTTATAGCATCGGAGT,3.27,4.6,4.47,1.7,4.64,4.19,-0.0959,1.31
TCATATAGGTAAAGGTGAAACTCGAACGATATGA,1.6,1.84,1.54,0.648,2.47,1.57,-0.601,-0.375
TCTCGTAGATCAGCAGGTTAAGAAAGCTGGCCAA,-0.209,-0.0899,-0.67,0.451,0.405,0.0434,-0.546,-0.597
TCATATAGGTAAATGCTAGGTGAAAGTCCGATCT,0.629,0.482,0.503,1.42,0.567,1.39,0.441,0.42
ACAACGAGGGCACGCTGAGTTGATAGCAGAGTAG,0.921,2.12,2.44,2.16,1.24,1.75,-0.067,2.04
ACTATTAGTTGACTTAGGGCAACGGATACGACGC,0.939,0.643,1.01,0.466,0.497,1.47,0.279,-0.0346
TAGCCTAGGTCAGATCGGGCCCGTATACGCTATA,1.94,2.58,3.06,-0.297,1.37,2.39,0.0174,-0.316
AGAATGAGGTTATACGGAGATCAGGGAAGAAAGT,1,1.95,1.1,1.68,2.26,2.33,0.836,0.95
GCTTATGGGTCAAAGGTTATAGCATGAATAGAAT,3.09,6.53,4.48,2.11,9.21,3.41,-0.168,1.13
CCGACTGAGGCAGAAAGGTTACCATACCATCCGG,2.04,1.26,0.925,-0.0333,1.87,1.06,-0.0968,-0.0311
ACAGACAGGTGATGAAAGTAACTCAGGCTATCAT,-0.49,0.123,0.169,-0.387,0.297,-0.0258,-0.579,-0.942
GCAGACAGGTGAAACGCAGGAAACTCAGGGTGGC,0.0136,0.246,0.0798,-0.424,0.715,0.142,-0.634,-0.569
